Shown are actives, neighbours in structure and some others; about 2.3% of the full set was active somewhere.
CHT PAM: CHT positive allosteric modulators, primary screen, cell-based, membrane potential dye, choline EC20; CHT-expressing cells; active compounds read high; LV-AA mutant CHT in HEK293 cells; AID 488977, 2010; High affinity choline transporter 1 (Homo sapiens), Q9GZV3; B-score at 10 µM; hit rate 0.49% among 310,000;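 active = initial fluorescence not abnormally high and integrated response B-score, plate-corrected, over 3 SD above library mean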
Target sequence (Q9GZV3 whole entry, looked up): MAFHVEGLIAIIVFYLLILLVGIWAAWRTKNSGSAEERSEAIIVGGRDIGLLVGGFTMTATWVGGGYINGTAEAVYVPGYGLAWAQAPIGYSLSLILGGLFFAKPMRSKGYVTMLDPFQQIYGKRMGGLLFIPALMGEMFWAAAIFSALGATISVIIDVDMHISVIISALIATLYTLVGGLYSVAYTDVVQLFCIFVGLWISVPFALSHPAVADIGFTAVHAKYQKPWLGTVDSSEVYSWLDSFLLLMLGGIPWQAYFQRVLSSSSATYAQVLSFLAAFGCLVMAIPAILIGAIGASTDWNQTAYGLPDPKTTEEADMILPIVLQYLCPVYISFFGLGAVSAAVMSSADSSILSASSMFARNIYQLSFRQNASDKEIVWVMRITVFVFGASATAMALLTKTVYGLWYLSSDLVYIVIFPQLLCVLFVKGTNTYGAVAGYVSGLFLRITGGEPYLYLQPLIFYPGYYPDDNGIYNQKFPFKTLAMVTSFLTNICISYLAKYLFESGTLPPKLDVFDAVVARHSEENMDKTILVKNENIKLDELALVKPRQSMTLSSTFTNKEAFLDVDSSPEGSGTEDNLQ
CHT inh: inhibitors of human choline transporter CHT | High affinity choline transporter 1 (Homo sapiens), Q9GZV3 | CHT-expressing cells, membrane potential dye, choline response; active compounds read low | B-score at 10 µM | hit rate 0.86% among 310,000 | AID 488975, 2010;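 active = B-score over 3 SD under the library average, and starting fluorescence ratio not unusually high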;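 note: choline stimulus applied at its EC90 after an EC20 pre-addition; B-score computed on integrated fluorescence ratio after choline addition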
TMEM16A act: TMEM16A chloride channel activators or potentiators, primary screen, cell-based, HTS; Anoctamin-1 (Mus musculus), Q8BHY3; HEK293 TMEM16A/YFP-H148Q/I152L, iodide quench fluorescence; active compounds read low; B-score at 10 µM; hit rate 0.3% among 340,000;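 active = fluorescence-ratio B-score plate-corrected deviation score at least 3 library SD below zero, with starting fluorescence score within 5 deviations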;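 note: channel opened by trigger with iodide after compound preincubation; score built on the fluorescence ratio of max minus min over baseline; more negative score means more quench and so TMEM16A activation or potentiation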
TMEM16A inh: TMEM16A chloride channel inhibitors, primary screen, cell-based, HTS; Anoctamin-1 (Mus musculus), Q8BHY3; HEK293 TMEM16A/YFP iodide influx fluorescence, ionomycin; normalized B-score (activity score, 25-100; higher = stronger inhibition) at 10 µM; hit rate 1.2% among 310,000;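 active = ratio plate-corrected score three or more library SD toward inhibition, starting fluorescence score within five deviations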;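 note: score derived from kinetic fluorescence span divided by baseline fluorescence per well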
An asterisk follows results filed as active; i = inactive; · = no result given.

SMILES | CHT PAM | CHT inh | TMEM16A act | TMEM16A inh
Cc1ccc(-c2nnc(SCCC(=O)N3CCOCC3)o2)cc1 | i | i | -39* | i
ON=C1C2CC=C(c3ccccc3)C1CCC2 (centres undefined) | · | · | i | ·
O=C1CNC(=S)N1CCc1ccccc1Cl | i | -5.1* | i | i
CN(NS(=O)(=O)c1ccc(Cl)cc1)c1nc(C(F)(F)F)nc2ccccc12 | i | i | i | 100*
Cc1ccc(O)c(CNc2cnc3ccccc3c2)c1 | i | i | i | 25*
COCCNc1oc(-c2ccccc2Cl)nc1S(=O)(=O)c1ccc(C)cc1 | · | · | i | ·
NC(=S)N/N=C/c1c[nH]c2ccc(OCc3ccccc3)cc12 | i | i | i | 25*
O=C(CSc1nc(=O)n(CCCN2CCOCC2)c2c1CCC2)Nc1cccc(F)c1 | i | i | i | i
Cc1ccc(/C=C2\S/C(=N/S(=O)(=O)c3cccs3)NC2=O)cc1 | i | i | i | 25*
CCN1CCN(c2nc3c(c(=O)n(C)c(=O)n3C)n2CCSc2nccc(C)n2)CC1 | i | -7.5* | i | i
CC(C)(C)OC(=O)C[C@@H]1C/C=C\C[C@@H](CC(=O)N[C@@H](CO)Cc2ccccc2)C(=O)N2CCC[C@@H]2COC1=O | · | · | i | ·
O=C(O)CC(c1ccc(F)cc1F)N1Cc2ccccc2C1=O (centres undefined) | i | i | · | i
CCC(C(=O)OCC(=O)Nc1cccc(C(C)=O)c1)c1ccccc1 (centres undefined) | i | i | i | i
O=C(CCc1nc2ccccc2c(=O)[nH]1)N1CCN(S(=O)(=O)c2ccc(Cl)c(C(F)(F)F)c2)CC1 | i | i | i | i
CN(c1ccc(C(=O)Nc2cccnc2)cc1)S(=O)(=O)c1ccccc1 | i | i | -5* | i
COc1ccc(NCCC(O)c2ccc(Cl)cc2)cc1 (centres undefined) | i | i | i | i
COc1ccc(CC2(CO)CCN(Cc3cnn(-c4ccccc4)c3)CC2)cc1 | i | i | i | i
CCNS(=O)(=O)c1ccc(CCC(=O)NCCc2ccc(OC)cc2)cc1 | i | i | i | i
N#CC1=C(SCC(=O)Nc2cccc3cccnc23)NC(=O)C(C#N)C12CCCCC2 (centres undefined) | i | i | i | 100*
COc1ccc(C(=O)NNC(=O)CCc2nc3ccccc3c(=O)[nH]2)cc1 | · | · | i | ·
O=C(CCC(=O)N(CC(=O)NC1CCCCC1)Cc1cccs1)Nc1ccccn1 | i | i | i | i
COc1ccc(Nc2nc(-c3sc(NC(C)=O)nc3C)cs2)cc1 | i | -5.1* | · | i
Cc1ccc(C(=O)NCCSc2ccc(Cl)cc2)cc1S(=O)(=O)Nc1ccccc1 | i | i | i | 100*
O=C(O)c1ccc(C=NN=C2c3ccccc3-c3ccccc32)cc1 | · | · | -4.8* | ·
COc1ccc(S(=O)(=O)N2CCC(C(=O)NCCCN3CCOCC3)CC2)cc1 | i | i | i | i
SMILES | CHT PAM | CHT inh | TMEM16A act | TMEM16A inh
Brc1ccccc1-c1nnc(SCc2nc3ccccc3s2)o1 | i | i | i | 25*
CCC(C)c1ccc(C(CC)NC(=O)C2CCCO2)cc1 (centres undefined) | i | i | i | i
CCc1ccc(/C=C2/SC(=S)N(CCCC(=O)Nc3ccccc3C(=O)O)C2=O)cc1 | i | -7.5* | i | 100*
Cc1ccc(C)c(S(=O)(=O)Nc2ccc(C(=O)NCC(c3ccco3)N3CCCCC3)cc2)c1 (centres undefined) | i | i | i | i
Cc1cccc(NC(=O)CSc2nnc(CSc3nc(C)cc(C)n3)o2)c1 | i | i | i | i
Cc1nc2ccccc2c2oc(C(=O)NCC3COc4ccccc4O3)cc12 (centres undefined) | i | i | i | 25*
COc1cccc(/C=C2/C(=O)NN(c3ccc(Br)cc3)C2=O)c1O | i | -6.9* | i | i
Cc1cc(OCCCCN2C(=O)NC(C)(C)C2=O)ccc1[N+](=O)[O-] | i | i | i | 25*

Source: PubChem (Johns Hopkins Ion Channel Center)
